Measurements as given in the supplement of paper PMC12669032.
Values joined by “and” are separate entries in the source; they are usually repeats but may differ in a detail not shown here. Identical values can stand only once. A number with no mark means an inactive call.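 The calls were made as follows: active = AUC reduced over 20% with Padj below 0.05 in at least 2 of 3 replicates; inactive = otherwise.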

What was measured:
Assay in all cases: growth AUC relative to DMSO control (median of replicates) (fraction); higher = more growth (less inhibition), active = hit call of the paper
Settings in all cases: 20 µM; 24 h
Akkermansia muciniphila = test system: Akkermansia muciniphila
In short: (§1)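 Each value is the median of three biological replicates, grown on separate days, of a gut bacterial monoculture incubated anaerobically at 37 °C in mGAM with 20 µM compound (1% DMSO). Cultures started at OD600 0.05 and were read at OD600 hourly for 24 h, with the minimum OD set to 0. Area under the growth curve was normalised to the plate median of solvent-only wells, or to row and column medians on the industrial chemical plate.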

Bacteroides caccae = test system: Bacteroides caccae
In short: as §1

Bacteroides clarus = test system: Bacteroides clarus
In short: as §1

Bacteroides dorei = test system: Bacteroides dorei
In short: as §1

Bacteroides stercoris = test system: Bacteroides stercoris
In short: as §1

[1] = test system: Bacteroides thetaiotaomicron
In short: as §1

Bacteroides uniformis = test system: Bacteroides uniformis
In short: as §1

[2] = test system: Bifidobacterium longum subsp. longum
In short: as §1

Clostridium difficile = test system: Clostridium difficile
In short: as §1

Collinsella aerofaciens = test system: Collinsella aerofaciens
In short: as §1

Compound	growth AUC (Akkermansia muciniphila)	growth AUC (Bacteroides caccae)	growth AUC (Bacteroides clarus)	growth AUC (Bacteroides dorei)	growth AUC (Bacteroides stercoris)	growth AUC [1]	growth AUC (Bacteroides uniformis)	growth AUC [2]	growth AUC (Clostridium difficile)	growth AUC (Collinsella aerofaciens)
CCOP(=S)(OCC)SCS(=O)(=O)C(C)(C)C	0.89	1.02	0.944	0.994	0.976	1.01	1.01	0.966	0.98	1.02
CCCCCCCCSC(=O)Oc1cc(Cl)nnc1-c1ccccc1	1.01	0.983	0.983	0.99	0.981	1.02	0.91	0.966	0.981	0.973
CCOP(=O)(SC(C)CC)N1CCSC1=O (stereo not given)	0.9	1.02	0.977	1	1.07	0.992	0.996	1.02	1.02	1.05
CCNP(=S)(OC)O/C(C)=C/C(=O)OC(C)C (stereo not given)	0.983	0.966	0.957	0.998	1	0.953	0.993	0.983	0.986	1.01
COC(=O)NCc1cc(/C(C)=N/OCc2cccc(C)n2)ccc1Cl	1.06	0.965	0.947	0.946	0.972	0.944	0.808	0.981	0.956	1.01
ClC1=C(Cl)C2(Cl)C3C(Cl)C=CC3C1(Cl)C2(Cl)Cl (stereo not given)	1.1	1.01	1.01	0.958	1.08	0.99	0.983	0.932	0.963	0.951
CC1(C)C(C=C(Cl)Cl)C1C(=O)OC(C#N)c1cccc(Oc2ccccc2)c1 (stereo not given)	1.06	0.942	1.03	1.02	1.24	0.963	1.01	0.926	0.986	0.966
Oc1ccc(-c2ccccc2)cc1	0.809	1.03	0.948	0.991	0.815	0.985	0.957	0.899	1.03	1
COc1cc(Cl)c(OC)cc1Cl	1.03	1.04	1	1.04	1.01	1.04	1	0.995	1.05	1.11
CCOP(=S)(OCC)Oc1cnccn1	0.892	0.985	0.963	1.01	0.979	0.985	0.982	1.04	0.974	0.993
CCc1ccc(C(=O)NN(C(=O)c2cc(C)cc(C)c2)C(C)(C)C)cc1	0.924	1.03	0.993	0.987	0.875	0.976	0.955	0.911	0.965	1
c1cc2ccc3cccc4ccc(c1)c2c34	0.918	0.992	1	0.997	1.01	0.997	1.02	0.948	0.959	0.946
ClC1=C(Cl)[C@]2(Cl)[C@@H]3[C@H]4C[C@H]([C@@H]5O[C@H]45)[C@@H]3[C@@]1(Cl)C2(Cl)Cl	0.861	0.979	0.864	0.958	0.773	0.925	0.709 (active)	0.962	1	0.936
O=C(O)CCl	0.94	0.966	0.991	0.982	1.07	1	0.947	0.938	0.995	0.976
CCCCNC(=O)n1c(NC(=O)OC)nc2ccccc21	1.04	0.999	0.979	1	1.01	0.999	1.02	0.984	0.955	0.993
c1cc2c3c(cccc3c1)CC2	0.966	1	1	1.01	0.991	0.999	0.994	0.961	0.993	0.995
Cc1[nH]c(=O)n(C(C)(C)C)c(=O)c1Cl	1.07	1	0.993	0.96	0.979	1	0.981	0.978	0.997	0.924
CC(C1CC1)C(O)(Cn1cncn1)c1ccc(Cl)cc1 (mixture of isomers)	1.04	0.83	0.987	0.941	1.41	0.893	0.929	1.09	0.966	0.926
COP(=O)(OC)Oc1ccc(S(C)(=O)=O)c(C)c1	0.876	0.971	0.963	0.987	1.01	1	0.981	0.956	0.994	1.01

Compound	growth AUC (Akkermansia muciniphila)	growth AUC (Bacteroides caccae)	growth AUC (Bacteroides clarus)	growth AUC (Bacteroides dorei)	growth AUC (Bacteroides stercoris)	growth AUC [1]	growth AUC (Bacteroides uniformis)	growth AUC [2]	growth AUC (Clostridium difficile)	growth AUC (Collinsella aerofaciens)
CCNc1nc(Cl)nc(NCC)n1	0.894	1	1.01	1.02	1.02	1.01	1.01	1.05	1.01	1.04
ClC1=C(Cl)C2(Cl)[C@H]3[C@@H]4O[C@@H]4[C@H](Cl)[C@H]3C1(Cl)C2(Cl)Cl (single isomer, unassigned; isomer b)	1.29	0.98	0.973	0.933	0.752	0.96	0.89	1.19	1.01	0.957
CSC1=N[C@@](C)(c2ccccc2)C(=O)N1Nc1ccccc1	1.05	0.978	0.967	0.985	1.26	0.961	0.986	1.04	0.997	0.99
Oc1ccccc1Cl	0.985	1.01	0.993	1.01	1.05	0.983	0.988	0.99	0.995	1
Clc1ccccc1-c1nnc(-c2ccccc2Cl)nn1	0.748	0.892	0.969	0.974	1.25	0.999	0.974	0.825	0.997	0.942
CNC(=O)O/N=C(\C)C(C)S(C)(=O)=O (stereo not given)	1.15	0.99	1.01	0.969	0.931	1.03	1.01	1.27	0.98	0.953
Cc1cnc(C2=NC(C)(C(C)C)C(=O)N2)c(C(=O)O)c1 (stereo not given)	1.05	0.987	0.993	1.02	0.976	1.01	1.01	1.03	1.01	1.02
O=C(O)c1cc(Oc2ccc(C(F)(F)F)cc2Cl)ccc1[N+](=O)[O-]	1.01	1.04	0.925	0.916	0.84	1.02	0.985	1.06	0.966	0.956
CCOP(=S)(OCC)SCS(=O)(=O)CC	1.08	0.96	1.01	0.977	1.09	0.996	0.984	0.951	1.01	1.02
CNC(=O)/C=C(\C)OP(=O)(OC)OC	1.05	1.03	0.991	1.02	1.09	1.01	1.01	0.947	1.04	1.04
CCS(=O)(=O)c1cccnc1S(=O)(=O)NC(=O)Nc1nc(OC)cc(OC)n1	0.976	1.01	0.983	0.993	0.963	0.981	0.974	0.995	0.942	1
Cc1cc(Cl)ccc1N=CN(C)C.Cl	1.06	0.997	1.01	1.03	0.972	1.01	0.982	1.03	1.04	0.978
O=S1OC[C@@H]2[C@H](CO1)[C@]1(Cl)C(Cl)=C(Cl)[C@@]2(Cl)C1(Cl)Cl (stereo not given in full)	0.871 and 0.977	0.96 and 1.01	0.957 and 0.941	0.965 and 0.954	0.913 and 0.734	0.959 and 0.894	0.903 and 0.899	0.963 and 0.916	0.98 and 0.994	0.99 and 0.941
CO/N=C(/C1=NOCCO1)c1ccccc1Oc1ncnc(Oc2ccccc2Cl)c1F	0.963	0.987	0.957	0.938	0.941	0.961	0.963	0.845	0.948	1.02
COC(=O)N(OC)c1ccccc1COc1ccn(-c2ccc(Cl)cc2)n1	0.936	0.803	0.91	0.972	1.09	0.91	0.861	1.03	0.989	1
ClC1(Cl)C2(Cl)C3(Cl)C4(Cl)C(Cl)(Cl)C5(Cl)C3(Cl)C1(Cl)C5(Cl)C24Cl (stereo not given)	0.866	0.966	0.972	1.01	1.06	1	0.937	0.846	1	0.94
COc1nc(C)nc(NC(=O)NS(=O)(=O)c2ccccc2CCC(F)(F)F)n1	0.874	0.985	1.01	0.992	0.978	0.948	0.978	0.966	0.992	0.966
O=C(NCCc1ncc(C(F)(F)F)cc1Cl)c1ccccc1C(F)(F)F	0.849	0.978	1.01	1	0.951	0.973	0.987	0.974	0.996	1
